D1 antag = human D1 dopamine receptor antagonism. P21728. HEK293 TREx D1 cells, calcium flux, dopamine EC80; hits give low values. activity change, negative = inhibition, % at 10 µM. actives 3.2% (n = 360,000). AID 504652; in the data active = activity change below about -30%
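Using tetracycline-induced force-coupled D1 Hek293 cells and a calcium dye, signals were followed for 180 s after compound, then for 180 s after EC80 dopamine, to detect inhibitors.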
D1 potentiator = enhances dopamine response at the human D1 receptor. potentiation, % at 10 µM. AID 504651. actives 0.036% (n = 360,000). HEK293 TREx D1 cells, calcium flux, dopamine EC20 potentiation; in the data active = potentiation above about 30%
TRHR enhancer = TRH receptor (human) allosteric enhancement; TRHR cells, fluo-8 calcium fluorescence, EC20 TRH enhancement; enhancement, % at 2 µM; P34981; actives 0.66% (n = 360,000); AID 493056; in the data active = enhancement above about 30%
Target sequence (P34981 whole entry, looked up): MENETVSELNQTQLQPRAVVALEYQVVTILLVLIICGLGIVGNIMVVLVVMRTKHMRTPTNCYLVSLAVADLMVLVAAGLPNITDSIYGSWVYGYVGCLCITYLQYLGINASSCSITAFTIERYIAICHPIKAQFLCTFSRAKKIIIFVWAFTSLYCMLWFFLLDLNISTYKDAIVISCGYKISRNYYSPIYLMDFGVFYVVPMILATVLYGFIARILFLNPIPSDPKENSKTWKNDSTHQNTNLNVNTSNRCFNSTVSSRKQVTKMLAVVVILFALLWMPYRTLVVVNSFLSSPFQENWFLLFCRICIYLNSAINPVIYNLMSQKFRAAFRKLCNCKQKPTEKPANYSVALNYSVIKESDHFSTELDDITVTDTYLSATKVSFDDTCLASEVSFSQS
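TRHR-expressing cells loaded with fluo-8 calcium dye were read kinetically (ex 480/em 530) during compound addition, then stimulated with an EC20 of TRH (10 nM final). Enhancement of the Gq-mediated intracellular calcium response was scored.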
TRHR ag = TRH receptor (human) agonism; P34981; TRHR cells, calcium flux fluo-8, FDSS agonist mode; activation, % at 2 µM; actives 0.18% (n = 360,000)
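TRHR-expressing cells, plated overnight in medium with 10% serum, were loaded with fluo-8 calcium dye at room temperature. After a 10 s baseline, library compound was pin-added and calcium release was recorded kinetically (ex 480/em 530) as agonist response.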
D1 ag = agonists of human D1 dopamine receptor; activation, % at 2 µM; actives 1% (n = 360,000); HEK293 T-REx D1 cells, calcium flux, agonist mode; P21728
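Inducible HEK293 T-REx D1 cells, force-coupled to calcium signalling, were plated at 4000 cells/well with tetracycline and held overnight at 30 C. After no-wash calcium dye loading, compound-evoked calcium rise over 180 s flagged agonists.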
Each line names hits and unclear results; the compound was inactive in the other large screens. The list is not random: actives were taken first. Their share in the collection is about 4.7%. Cut-off read from the data, not from the text of the source, unless noted: active = activation above about 30%; inactive = the rest.

O=C(COc1ccc2c3c(c(=O)oc2c1)CCC3)Nc1ccc(CN2CCOCC2)cc1	TRHR enhancer 33
CCOc1ccc(/C=N/NC(=O)c2nnn(-c3nonc3N)c2-c2cccs2)cc1	D1 ag 165
CCn1c(N2CCN(C(=S)NCC(C)C)CC2)nc2ccccc21	none
CCOC(=O)CCN(c1ccccc1)S(=O)(=O)c1cc(-c2cc(C)no2)ccc1C	none
O=C(O)c1ccc(Cl)c(NCc2ccncc2)c1	none
COc1ccc(C(=O)NNC(=S)NC(=O)c2ccco2)cc1	none
COc1ccccc1NC(=S)N(CCCN(C)C)Cc1cc2cc3c(cc2[nH]c1=O)OCO3	none
CCc1cccc(-n2c(=O)c3cccnc3n2CC(=O)NCc2ccc(C)cc2)c1	none
CN(C)S(=O)(=O)c1cccc(NC(=O)Cc2ccc(Cl)cc2)c1	D1 antag -31.9
CC(C)C[C@H]1C(=O)N2CCC[C@H]2[C@]2(O)O[C@](NC(=O)[C@@H]3C=C4c5cccc6[nH]c(Br)c(c56)CC4N(C)C3)(C(C)C)C(=O)N12 (some centres not stated)	D1 antag -41.7
COc1cc(F)ccc1CN1CCC(C(=O)Nc2ccc(Oc3ccccc3)nc2)CC1	D1 ag 47
CCc1nc(SCC(=O)N2CCCC2)c2ccccc2n1	none
CCCCNC(=S)Nc1ccc([N+](=O)[O-])cc1	D1 antag -33
COc1ccc(OC)c(/C=C/C(=O)Nc2ccc(C(=O)OCCC(C)C)cc2)c1	none
CCCCNC(=S)Nc1ccc(Oc2ccccc2)cc1	none
CCOc1ccc(/C=C(\C#N)C(=O)c2c(C)[nH]c3ccccc23)cc1OC	TRHR enhancer 36.4
O=C(Nc1nc(Nc2cc(F)cc(F)c2)nc(NC2CCCC2)n1)OCc1ccccc1	none
O=C(NN1C(=O)C2C3C=CC(C4CC34)C2C1=O)c1ccc(Cl)c(Cl)c1 (configuration not stated)	TRHR enhancer 30.0
COC(=O)c1sc(S(=O)(=O)N2CCCCC2C)c(C(=O)OC)c1C (configuration not stated)	D1 antag -59.2
Cc1ccc(CNC(=O)c2cnc3c(-c4ccc(F)cc4)c(C)nn3c2C)o1	D1 antag -43
CCc1cccc(C)c1Nc1c(-c2ccc(SC)cc2)nc2sccn12	none
O=C(CNc1ccc2c(c1)OCO2)N/N=C\c1cn(Cc2ccc(F)cc2)c2ccccc12	D1 antag -41
O=S(=O)(c1ccc2ccccc2c1)N1CCC(c2nc(-c3ccncc3)no2)CC1	D1 antag -35
CC1CCC(C(C)C)C(OCC(O)CNC(C)c2ccccc2)C1 (configuration not stated)	D1 ag 33
C=C(C)Cn1c(=O)c2c(nc3n2CCN3c2cc(C)cc(C)c2)n(C)c1=O	none
CCOC(=O)N1CCc2c(sc3c2c(=O)n(Cc2ccccc2)c(=O)n3CC(=O)Nc2ccc(F)cc2)C1	none
Cc1ccc(C)c(NC(=O)CSc2nnc(CNC(=O)c3ccccc3)n2-c2ccccc2)c1	none
COc1ccc(-c2cc(-c3ccc(Cl)cc3)n[nH]2)c(O)c1	D1 antag -34.0
Cc1ccc(CNC(=O)CSc2nc3ccsc3c(=O)n2-c2ccc(Br)cc2)cc1	none
NS(=O)(=O)c1ccc(NS(=O)(=O)c2ccc3c(c2)OCCO3)cc1	none
Cc1nn(CC(=O)NCCc2ccccc2Cl)c(=O)c2nn(-c3ccccc3)c(C)c12	none
CCn1c(=N)n(CC(O)COc2cccc(C)c2)c2ccccc21 (configuration not stated)	D1 ag 78.7
Cc1c(C(=O)NCc2ccccc2Cl)sc2nc[nH]c(=O)c12	none
CSc1cccc(NC(=O)C2CCN(S(=O)(=O)c3ccc4c(c3)CCCN4C(=O)C3CCC3)CC2)c1	D1 antag -48.1
COc1ccc(C)cc1Nc1n[n+](-c2ccccc2)c(-c2ccc(NC(C)=O)cc2)s1	D1 antag -31.3
Cc1ccc(-n2cccc2/C=C2/C(=N)N3C(=NC2=O)SN=C3S(C)(=O)=O)cc1Cl	none
COc1cccc(CNC(=O)C2CCN(S(=O)(=O)c3ccc(-n4cnnn4)cc3)CC2)c1	none
CN1CCN(Cc2c(O)ccc3cc(-c4ccccn4)c(=O)oc23)CC1	D1 antag -31, D1 ag 44
N=c1n(CCN2CCCCC2)c2ccccc2n1CC(O)COc1ccccc1 (configuration not stated)	none
